# Screening data deposited in PubChem BioAssay by several laboratories.
# Rows were chosen to be rich in hits. Some 2.5% of all compounds tested hit in one or more screens of this group.
# PKA-R2B act – activates the human PKA-R2B holoenzyme complex. P22694+P31323. PKA-R2B holoenzyme dissociation, Cy5-IP20 fluorescence polarization; R2B truncated from residue 108, S112A mutant; 0% DMSO only, 100% 113 µM cGMP. activation, % at 11.4 µM. 340,000 compounds, 0.079% hits. AID 504700;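 active = activation above a cutoff set at the mean over all compounds plus 3 SD, cut at about 18% in these data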;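 also: higher means more holoenzyme dissociation and a rise in polarization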
# PKA-R1A activ – activates the PKA-R1A holoenzyme complex; P00514+P68181; PKA-R1A dissociation, Cy5-IP20 fluorescence polarization; scaled: DMSO 0%, 113 µM cGMP 100%; activation, % at 11.4 µM; 340,000 compounds, 0.083% hits;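 active = percent activation above the mean of all tested compounds plus 3 SD, cut at about 19% in these data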;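 also: higher means more PKAc released from R1A so a rise in polarization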
# ANO1 block – blocks the mouse calcium-activated chloride channel TMEM16A. normalized B-score (activity score, 25-100; higher = stronger inhibition) at 10 µM. 310,000 compounds, 1.2% hits. HEK293 TMEM16A/YFP iodide influx fluorescence, ionomycin. Q8BHY3;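 active = ratio plate-corrected score three or more library SD toward inhibition, starting fluorescence score within five deviations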;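 also: score derived from kinetic fluorescence span divided by baseline fluorescence per well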
# CHT PAM – human CHT allosteric activation | CHT-expressing cells, membrane potential dye, choline EC20; active compounds read high; LV-AA mutant CHT in HEK293 cells | B-score at 10 µM | 310,000 compounds, 0.49% hits | Q9GZV3;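 active = initial fluorescence not abnormally high and integrated response B-score, plate-corrected, over 3 SD above library mean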
# Target sequence (Q9GZV3 whole entry, looked up): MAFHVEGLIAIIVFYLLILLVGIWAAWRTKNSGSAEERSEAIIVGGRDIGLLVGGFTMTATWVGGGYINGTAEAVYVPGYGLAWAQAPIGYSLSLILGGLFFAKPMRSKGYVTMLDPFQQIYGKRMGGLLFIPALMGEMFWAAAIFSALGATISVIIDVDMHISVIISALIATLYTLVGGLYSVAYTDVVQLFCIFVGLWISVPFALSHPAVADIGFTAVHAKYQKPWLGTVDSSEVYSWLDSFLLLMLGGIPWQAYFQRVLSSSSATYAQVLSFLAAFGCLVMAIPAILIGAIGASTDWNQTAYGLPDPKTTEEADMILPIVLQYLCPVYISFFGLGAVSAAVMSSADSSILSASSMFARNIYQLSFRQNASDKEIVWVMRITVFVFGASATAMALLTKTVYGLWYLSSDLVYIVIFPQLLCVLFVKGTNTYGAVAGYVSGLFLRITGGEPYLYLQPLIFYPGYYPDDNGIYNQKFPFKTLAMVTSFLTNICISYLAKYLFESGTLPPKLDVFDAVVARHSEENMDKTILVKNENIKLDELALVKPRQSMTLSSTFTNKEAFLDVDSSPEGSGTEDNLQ
# CHT block – inhibitors of human choline transporter CHT; 310,000 compounds, 0.86% hits; B-score at 10 µM; CHT-expressing cells, membrane potential dye, choline response; active compounds read low;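 active = B-score over 3 SD under the library average, and starting fluorescence ratio not unusually high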;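 also: choline stimulus applied at its EC90 after an EC20 pre-addition; B-score computed on integrated fluorescence ratio after choline addition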
# ANO1 activ – activates or potentiates the mouse TMEM16A chloride channel; Q8BHY3; HEK293 TMEM16A/YFP-H148Q/I152L, iodide quench fluorescence; active compounds read low; B-score at 10 µM; 340,000 compounds, 0.3% hits; AID 623877;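 active = fluorescence-ratio B-score plate-corrected deviation score at least 3 library SD below zero, with starting fluorescence score within 5 deviations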;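 also: channel opened by trigger with iodide after compound preincubation; score built on the fluorescence ratio of max minus min over baseline; more negative score means more quench and so TMEM16A activation or potentiation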
# CHT act confirm – confirmation of human choline transporter (CHT) activators | 2,500 compounds, 91% hits | CHT-expressing cells, membrane potential dye fluorescence (FDSS); % of choline EC20–EC90 response window; HEK293 expressing CHT LV-AA mutant; choline added at its EC20 | AID 504833 | shares compounds with CHT PAM | activation, % at 10 µM;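 active = primary screen active, with duplicate mean activation above negative control mean plus 3 SD, cut at about 11% in these data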
# HEK293 MP dye – CHT activator counter-screen hit in parental HEK293 cells; membrane potential dye fluorescence (FDSS); measured after EC20 choline addition; 2,500 compounds, 62% hits; ratio readout change at 10 µM, hits read low; shares compounds with CHT PAM; AID 623908;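 active = duplicate-averaged ratio beyond 3 SD from buffer wells, up or down, though filed actives are nearly all decreases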
# A number is an active result; . = inactive; / = no result given.
SMILES,PKA-R2B act,PKA-R1A activ,ANO1 block,CHT PAM,CHT block,ANO1 activ,CHT act confirm,HEK293 MP dye
COc1ccc(NC(=O)CSc2nc3ccccc3c(=O)n2CCCN2CCCCC2)c(OC)c1,.,.,.,11.7,.,.,72.9,-38.5
OC[C@H]1O[C@@H](n2cnc3c(NC4CCCC4)ncnc32)[C@H](O)[C@@H]1O,.,.,.,.,.,.,/,/
CCC(=O)N(CCC(c1ccc(C)cc1)c1ccco1)Cc1ccco1 (configuration not stated),.,.,.,8.7,.,.,40,.
COc1ccc(-c2cc3cc(OC)c(OC)cc3c(C)n2)cc1C,.,.,.,.,.,.,/,/
Cn1c(C(=O)NC2CC2)cc(=O)n(C)c1=O,.,.,.,.,.,.,/,/
COc1ccc(Cl)cc1NC(=O)C(C)Sc1nnc(C2CC2)n1C1CC1 (configuration not stated),.,.,/,/,/,.,/,/
COc1ccc(CSc2ccc(-c3nc4ccccn4c3NCc3ccccc3)cc2OC)cc1,.,.,.,8.9,.,.,31,.
CCOC(=O)CNC(=O)CSc1cc(C)nc2ccc(OC)cc12,.,.,.,.,.,.,44.4,-42.3
Cc1nnc2c(NCCc3ccccc3)nc3ccccc3n12,.,.,.,.,.,.,/,/
CC[n+]1c(C)sc2c3ccsc3ccc21,.,.,.,10,.,.,48,-50
CCOC(=O)c1c(NC(=O)CN2CCN(C)CC2)sc(C(=O)Nc2ccccc2)c1C,.,.,.,.,.,.,/,/
CCN1CCN(c2nc(NCCO)c3ccccc3n2)CC1,.,.,.,8.87,.,.,75.9,-79.1
CC(=O)c1ccc(N2CCN(CC(=O)N(C3CC3)C3CCS(=O)(=O)C3)CC2)c(F)c1 (configuration not stated),.,.,/,/,/,.,/,/
Cn1c(C(=O)NCCN2CCCCCC2)cc2c(=O)n(C)c3ccccc3c21,.,.,.,.,.,.,25,-27
Cc1cccc(-c2sc(Nc3ccccc3)n[n+]2-c2ccc(F)cc2)c1,.,.,.,8.9,.,.,52,.
Cc1ccnc(SCc2cn3c(C)cccc3n2)n1,.,.,.,7,.,.,27,-46
CC(C)(C)c1ccc(NC(=O)N2CCCN(c3c(Cl)cncc3Cl)CC2)cc1,.,.,.,.,.,.,12,.
CCCN(CCC)S(=O)(=O)c1ccc2c(c1)CCCN2C(C)=O,.,.,.,.,.,.,/,/
Cc1cccc(NC(=O)C2CCCN(S(=O)(=O)c3cccs3)C2)c1C (configuration not stated),.,.,.,.,.,.,/,/
Cc1cc(N2CCOCC2)c2c(N)cc(C)c(C)c2n1,.,.,.,.,.,.,55.0,-73.4
COc1ccc2nc(N(CCN(C)C)C(=O)/C=C/c3cccs3)sc2c1,.,.,.,7.2,.,.,35,-32
COc1ccc(S(=O)(=O)Nc2ccc3c(c2)n(C)c(=O)n3C)cc1F,.,.,.,.,.,.,/,/
O=C(Cn1ccc2cc(S(=O)(=O)N3CCCC3)ccc21)NCc1ccco1,.,.,.,.,.,.,/,/
CCc1ccc(OCC(=O)Nc2cccc3c2CCCC3)cc1,.,.,.,.,.,.,/,/
CC(=O)N1CCN(c2ccccc2NC(=O)COc2cc(C)cc(C)c2)CC1,.,.,.,.,.,.,/,/
SMILES,PKA-R2B act,PKA-R1A activ,ANO1 block,CHT PAM,CHT block,ANO1 activ,CHT act confirm,HEK293 MP dye
COc1ccccc1-c1nc(C#N)c(N2CCCCCC2)o1,.,.,.,.,.,.,/,/
CN(C)CCCN(C(=O)c1ccco1)c1nc2c(F)cccc2s1,.,.,.,.,.,.,45,-58
COc1ccc(-n2c(-c3ccc(F)cc3)cnc2SCC(=O)NCc2ccco2)cc1,.,.,.,.,.,.,33.2,.
CCOc1ncccc1C(=O)N1CCN(c2cc(Cl)ccc2C)CC1,.,.,.,14,.,.,45,.
O=C(C1CCCO1)N1CCN(C(=S)Nc2cc(F)cc(F)c2)CC1 (configuration not stated),.,.,.,.,.,.,/,/
Cc1ccc(N(CC(=O)NC2CCCCC2)S(=O)(=O)c2c(C)noc2C)cc1,.,.,.,.,.,.,/,/
CCN(CC(=O)Nc1c(F)cccc1F)C(=O)Cc1csc(-c2ccccc2)n1,.,.,.,.,.,.,/,/
COc1ccc(C)cc1Nc1n[n+](-c2ccccc2)c(-c2ccc(C(=O)O)cc2)s1,.,.,.,.,.,.,/,/
CS(=O)(=O)N1CCN(c2ccc([N+](=O)[O-])c(NCCN3CCOCC3)c2)CC1,.,.,.,.,.,.,32,-40
CC(=O)Nc1ccc(S(=O)(=O)NCC(=O)OCC(=O)N2CCCCCC2)cc1,.,.,/,/,/,.,/,/
CC1CCN(c2nc(-c3ccncc3)nc3ccccc23)CC1,.,.,.,.,.,.,/,/
Cc1ccc(C(=O)/C=C/c2cc(C#N)n(C)c2C)cc1,.,.,.,.,.,.,/,/
CCNS(=O)(=O)c1cc(-c2nnc(OC)c3ccccc23)ccc1C,.,.,.,7.7,.,.,.,.
COc1ccc(N2CCN(C(=O)CC34CC5CC(CC(C5)C3)C4)CC2)c([N+](=O)[O-])c1,.,.,.,.,.,.,/,/
CCOC(=O)c1cnc2c(C(F)(F)F)cccc2c1NCCCN1CCOCC1,.,.,.,.,.,.,43,-67
Cn1c(N)c(C(=O)COc2ccc(C#N)cc2)c(=O)n(C)c1=O,.,.,.,.,.,-9.1,38,-36
FC(F)(F)c1ccc(C2[C@H]3CN(Cc4cccnc4)[C@H](c4ccccc4)C34CC2(c2ccccc2)C4)cc1 (some centres not stated),.,.,.,.,.,.,/,/
Cc1cccc(OC(C)C(=O)Nc2nc(-c3ccncc3)cs2)c1 (configuration not stated),.,.,/,/,/,.,/,/
O=C(CCC1CCCCC1)NCCN1C2=NC[C@H](Cc3ccccc3)N2C[C@H]1Cc1ccc(O)cc1,.,.,.,6.8,.,.,40.2,.
O=C(Nc1ccccc1OC(F)F)c1ccc(S(=O)(=O)N2CCCC2)cc1,.,.,/,/,/,.,/,/
